From PubChem BioAssay (NCI) come the findings set out here.

Each structure is given as a SMILES string. “And” between values parts separate entries of the source, which are not always exact repeats. Identical values can stand only once. About 83,000 compounds went through this panel and 20% of them were active in at least one assay; those are over-represented in the sample as a whole.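 The test compound was applied at a single concentration to cells in 96-well plates for 48 hours, and percent growth was recorded.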 The source made the active and inactive calls. Where a SMILES comes first, the peptide text is derived from it. [ ]: non-standard residue; d: D form. ξ: configuration not given here. ξV = CC(C)C(N)C(=O)O

For the first assay, the system named is MCF7 breast. Briefly: NCI-60 one-dose screen, 48 h (100 = growth as untreated, 0 = no growth, -100 = all killed). The following applies: 0.0025 µM. On the procedure: Growth inhibition of the MCF7 human tumor cell line is measured as a screen for anti-cancer activity. Cells are grown in 96 well plates and exposed to the test compound for 48 hours. Compounds are tested at a single concentration, which is 10^-5 M for most compounds. The reported endpoint is percent growth (GI% or GIPRCNT), where numbers from 0 - 100% represent growth inhibition, and numbers from -100% - 0 represent cell death. For example, a value of 40 represents 60% growth inhibition. A value of 0 means no net growth occurred over the course of the experiment. A value of -40 indicates 40% of cells at the beginning of the experiment died by the end of the experiment. A value of -100 means all cells are dead at the end of the experiment.
NCI-60 Human Tumor Cell Lines Screen was performed using the standard one-dose NCI protocol, which is described in more detail at https://dtp.cancer.gov/discovery_development/nci-60/default.htm.
Compounds with GIPRCNT values below 10 were considered active. Activity score was based on GIPRCNT using the following formula: […]
Score is 0 for GIPRCNT values of 100 or above, 50 for GIPRCNT values of 0, and 100 for GIPRCNT values of -100.
For the compound `COc1cccc2c1C(=O)c1c(O)c3c(c(O)c1C2=O)C[C@@](O)(C(=O)CO)C[C@@H]3OC1CC(N)C(O)C(C)O1` (stereo not given in full), the growth is 71.4% (inactive).

The same assay, now with this note: 1 µM.
On to `COc1cccc2c1C(=O)c1c(O)c3c(c(O)c1C2=O)C[C@@](O)(C(=O)CO)C[C@@H]3OC1CC(N)C(O)C(C)O1` (stereo not given in full), for which the growth is 18.7% (inactive).

Staying with this assay, now noted: 2.5 µM.
For `COc1cccc2c1C(=O)c1c(O)c3c(c(O)c1C2=O)C[C@@](O)(C(=O)CO)C[C@@H]3OC1CC(N)C(O)C(C)O1` (stereo not given in full), the growth was 7.74% (active).

The same assay, now with this note: 10 µM.
For `N=S(c1ccccc1[N+](=O)[O-])c1ccccc1[N+](=O)[O-]`, the growth was -53.7% (active).

`COc1cccc2c1C(=O)c1c(O)c3c(c(O)c1C2=O)C[C@@](O)(C(C)=O)C[C@@H]3OC1CC(N)C(O)C(C)O1` (stereo not given in full): the growth is -9.83% (active).

For `Cc1cc(NS(=O)(=O)c2ccc(N=Nc3cc(N=Nc4ccc(S(=O)(=O)Nc5cc(C)nc(C)n5)cc4)c4c(NC(=O)C(Cl)Cl)cccc4c3OC(=O)C(Cl)Cl)cc2)nc(C)n1` (tested in a mixture with another compound), the growth is 94.4% (inactive) and 78% (inactive).

In the case of `CS(=O)(=O)OC1CC(n2ccc(=O)[nH]c2=O)OC1COC(c1ccccc1)(c1ccccc1)c1ccccc1` (stereo not given), the growth was 97.3% (inactive).

Turning to `OCC(O)C(O)C(O)C(/C=N/Nc1ccccc1)=N/Nc1ccccc1` (stereo not given), the growth is 88.3% (inactive).

For `CC(=O)Nc1cc(C)ccc1C`, the growth is 105% (inactive).

In the case of `C[n+]1c2cc(N)ccc2cc2ccc(N)cc21`, the growth was -3.9% (active) [middle of 4 runs].

Consider `O=c1ccn(C2CC(O)C(COC(c3ccccc3)(c3ccccc3)c3ccccc3)O2)c(=O)[nH]1` (stereo not given), for which the growth was 79.2% (inactive).

`COc1ccc(CC(=O)c2ccc(O)cc2O)cc1`: the growth was 108% (inactive).

On to `Oc1ccc(N=Nc2ccccn2)c(O)c1`, for which the growth was 14.5% (inactive).

As for `CCCCCCCCCCCCSC(=NC)NC`, the growth is -9.44% (active) and 22.6% (inactive).

For `Clc1cc(Cl)c(Cl)nn1`, the growth is 86.3% (inactive).

Regarding `O=C(O)COc1ccc(OCC(=O)O)cc1`, the growth was 6.66% (active).

With `Nc1c2ccccc2nc2ccccc12`, the growth is 2.34% (active) and 7.36% (active) and 9.98% (active).

Turning to `Cc1cc(O)c(C(C)C)cc1Cl`, the growth is 104% (inactive).

Consider `CC(C)(C)CC(C)(C)c1ccc(OCCO)cc1`, for which the growth was 137% (inactive).

With `COc1cccc2c1C(=O)c1c(O)c3c(c(O)c1C2=O)C[C@@](O)(C(=O)CO)C[C@@H]3OC1CC(N)C(O)C(C)O1` (stereo not given in full), the growth is 3.37% (active).

`O=C(Nc1ccc(C(=O)O)c(O)c1)c1ccccc1`: the growth was 102% (inactive) and 95.6% (inactive).

Regarding `CC1=CC(C)=Nc2ccc(Cl)cc2N1`, the growth was 101% (inactive).

Take `CN(C)C(=S)SC(=S)N(C)C`: the growth is 35.3% (inactive) and 71.2% (inactive).

Take `CC(C)C(NC(=O)CN)C(=O)O` (stereo not given) (H-Gly-[ξV]-OH): the growth is 106% (inactive) and 101% (inactive).

Take `O=C(/C=C/c1cccnc1)c1ccccc1`: the growth is 26.1% (inactive).

With `CCCCCC(C)c1ccc(O)c(C)c1` (stereo not given), the growth was 92% (inactive).

For `CCCCCCCCCCCC[N+](C)(C)Cc1ccccc1`, the growth was 15.1% (inactive).

`Nc1ccc2cc3ccc(N)cc3nc2c1`: the growth is 111% (inactive) and -21.7% (active).

As for `NNc1ccc2ccccc2c1`, the growth was 74.8% (inactive) and 80.2% (inactive).

For `O=C(C(=Cc1ccccc1)C(=O)c1ccccc1)c1ccccc1`, the growth was 25.1% (inactive) and 89.3% (inactive).

For the compound `NC1=C(Cl)C(=O)c2ccccc2C1=O`, the growth is 48.3% (inactive).

As for `CCN(CC)c1ccc(NC(C(=O)c2ccccc2)c2ccccc2)cc1` (stereo not given), the growth was 11.1% (inactive).

Regarding `COC(=O)C1C(O)C(C)C(O)C(C)C=C(C)C2=C3C(=C(C)C(=O)c4c(O)c(c(C)c(OC(C)=O)c43)NC(=O)C(C)=C/C=C\C(C)C(O)C(C)C1O)OCO2` (stereo not given), the growth is 103% (inactive).

On to `OCC1OC(n2cnc3c(=S)nc[nH]c32)C(O)C1O` (stereo not given), for which the growth was 108% (inactive) and 20.9% (inactive).

Take `O=C1C=C(O)c2ccccc2C1=O.[Ag]`: the growth is 95.7% (inactive).

For the compound `NC(=O)SCC(=O)NNc1ccccc1`, the growth was 94.2% (inactive).

In the case of `COc1c(O)cc2oc3cc(O)c(CC=C(C)C)c(O)c3c(=O)c2c1CC=C(C)C`, the growth is 16.8% (inactive).

Consider `CC(=O)OCC(OC(C)=O)C(OC(C)=O)C(OC(C)=O)C(OC(C)=O)C(/C=N/Nc1ccccc1)=N/Nc1ccccc1` (stereo not given), for which the growth was 44.1% (inactive).

Still in this assay, the particulars now being: 50 µM.
For the compound `COc1cccc2c1C(=O)c1c(O)c3c(c(O)c1C2=O)C[C@@](O)(C(C)=O)C[C@@H]3OC1CC(N)C(O)C(C)O1` (stereo not given in full), the growth was -90.1% (active) and -89.5% (active).

The assay is the same for the next values; noted with them: 100 µM.
As for `O=c1ccn(C2CC(O)C(COC(c3ccccc3)(c3ccccc3)c3ccccc3)O2)c(=O)[nH]1` (stereo not given), the growth was 16.5% (inactive).
